Results filed as inconclusive are left out. A number with no mark means an inactive call. The source made the active and inactive calls. Calls come from the whole dose curve; as a rule, active = well fitted inhibition curve with a large enough effect; inconclusive = small, poorly fitted or top-dose-only effect; inactive = flat fitted curve, though single readings scatter.
% is set by controls: 0 for no effect and ±100 for the full control effect; potency is the fitted concentration of half-maximal effect.

The first assay deals with KB-3-1. The assay is described as follows: Cytotoxic Profiling of Annotated Libraries Using Quantitative High-Throughput Screening (AID 1296008). Note: nearly all actives have a fitted effect of over 60% in size. The note with it: Five cell lines viability, CellTiter-Glo ATP luminescence, 48-72 h; max response: active compounds read low. In outline: (§1)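 Compounds were pin-transferred onto cells and incubated 48 or 72 hr at 37 degree Celsius, 95% humidity. CellTiter-Glo was added, plates sat 10 min at room temperature, then ATP-coupled luminescence was imaged as the viability read-out.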
For orientation: ATP-based viability assays read luminescence as a measure of living cells.
For `CC(C)C(C#N)O[C@@H]1O[C@H](CO[C@@H]2O[C@@H](C)[C@H](O)[C@@H](O)[C@H]2O)[C@@H](O)[C@H](O)[C@H]1O` (some centres undefined), the max response is -1.19%. Same read-out and setting: in the case of `CC1(C)CCCC2(C)C1CC=C1C(=O)OC(O)C12O` (centres undefined) it was 3.77%.

Consider `C=C1CCC2C(C)(C(=O)O)CCCC2(C)C1CCC(C)CC(=O)O` (centres undefined), for which the max response is -0.708%. The same measure, in the same setting: in the case of `CC(O)CCC1C(CO[C@@H]2O[C@H](CO)[C@@H](O)[C@H](O)[C@H]2O)CC(O)CC1(C)C` (some centres undefined) it was 8.38%.

As to `C[C@@H]1O[C@@H](O[C@H]2[C@H](O)[C@@H](O[C@@H]3O[C@H](CO)[C@@H](O)[C@H](O[C@@H]4O[C@H](CO)[C@@H](O)[C@H](O)[C@H]4O)[C@H]3O)[C@H](O[C@H]3CC[C@@]4(C)C(=CC[C@@H]5C4CC[C@@]4(C)C5C[C@@H]5OC6(CC[C@@](C)(CO[C@@H]7O[C@H](CO)[C@@H](O)[C@H](O)[C@H]7O)O6)[C@@H](C)[C@@H]54)C3)O[C@@H]2CO)[C@H](O)[C@H](O)[C@H]1OC1OC(CO)C(O)C(O)C1O` (some centres undefined), the result was inactive. The same measure, in the same setting: in the case of `CC(C)(C)C(=O)CN1C(=O)[C@H](NC(=O)Nc2cccc(C(=O)O)c2)CN(C2CCCCC2)c2ccccc21` it was “inactive”; in that of `CC(C)=CCC/C(C)=C/CO[C@@H]1O[C@H](CO)[C@@H](OC(=O)/C=C/c2ccc(O)cc2)[C@H](O[C@@H]2O[C@@H](C)[C@H](O)[C@@H](O)[C@H]2O)[C@H]1O`, “inactive”.

As for `CC1CCC2(CO)C(C(=O)O)=CCCC2C1(C)CCc1ccoc1` (centres undefined), the max response was 3.67%.

For `C=CC1(C)C=C2CCC3C(C)(C)C(O[C@@H]4O[C@@H](CO)[C@H](O)[C@H]4O)CCC3(C)C2CC1O[C@@H]1O[C@H](C)[C@H](O)[C@H](O)[C@H]1O` (some centres undefined), the max response was -11.1%. As to `COc1cc(/C=C/C(=O)OC[C@H]2O[C@@](CO)(O[C@H]3O[C@H](CO)[C@@H](O)[C@H](O)[C@H]3O)[C@@H](OC(=O)/C=C/c3ccc(O)c(OC)c3)[C@@H]2O)ccc1O`, the max response is -7.62%. For `O=C(C(c1ccccc1)c1ccccc1)N1CCN(CC(O)COc2cccc3ncccc23)CC1` (centres undefined), the max response is -28.1%. Still for that read-out and setting: under `C[C@@H]1O[C@@H](O[C@H]2[C@H](O)[C@@H](O[C@@H]3O[C@H](CO)[C@@H](O)[C@H](O[C@@H]4O[C@H](CO)[C@@H](O)[C@H](O)[C@H]4O)[C@H]3O)[C@H](O[C@H]3CC[C@@]4(C)C(=CC[C@@H]5C4CC[C@@]4(C)C5C[C@@H]5OC6(CC[C@@](C)(CO[C@@H]7O[C@H](CO)[C@@H](O)[C@H](O)[C@H]7O)O6)[C@@H](C)[C@@H]54)C3)O[C@@H]2CO)[C@H](O)[C@H](O)[C@H]1O` (some centres undefined) stands 4.11%; under `COc1ccc(/C=C/C(=O)O[C@@H]2[C@@H](O)[C@@H](O)[C@H](O[C@@H]3C=C(CO)[C@H]4[C@H](O[C@@H]5O[C@H](CO)[C@@H](O)[C@H](O)[C@H]5O)OC=C[C@H]43)O[C@H]2C)cc1O`, -14.4%. As to `CC1CC[C@]2(C(=O)O)CC[C@]3(C(=O)O)C(=CCC4[C@@]5(C)CC[C@H](OC6OC(C)C(O)C(OC7OC(CO)C(O)C(O)C7O)C6O)C(C)(C)C5CC[C@]43C)C2C1C` (some centres undefined), the molecule was classed as inactive. Regarding `C/C(=C/CO)CC[C@@H]1[C@@](C)(O)CCC2C(C)(C)CCC[C@]21C` (some centres undefined), the max response was 5.46%. As for `O=C(NCC(O)CO)c1ccncc1Nc1ccc(I)cc1F` (centres undefined), the outcome was inactive.

Take `CC(=O)O[C@@H](CO[C@@H]1O[C@H](CO)[C@H](O)[C@H](O)[C@H]1O)[C@]1(C)C=C2CC[C@@H]3C(C)(C)[C@@H](O)CC[C@@]3(C)[C@@H]2CC1`: the max response was 2.92%. The same measure, in the same setting: under `C[C@@H]1CC[C@]2(C(=O)O)CC[C@]3(C)C(=CCC4[C@@]5(C)C[C@@H](O)[C@H](O)[C@@](C)(CO)C5CC[C@]43C)C2[C@]1(C)O` (some centres undefined) stands 2.17%. Consider `CC(C)=CCC[C@](C)(O)[C@H]1CC[C@]2(C)[C@@H]1[C@H](O)CC1[C@@]3(C)CC[C@H](O)C(C)(C)C3[C@@H](O[C@@H]3O[C@H](CO)[C@@H](O)[C@H](O)[C@H]3O[C@@H]3OC[C@@H](O)[C@H](O)[C@H]3O)C[C@]12C` (some centres undefined), for which the call was inactive.

The next assay relates to NIH3T3. The description is as above. The note with it: Five cell lines viability, CellTiter-Glo ATP luminescence, 48-72 h; max response: active compounds read low. The method, boiled down: as §1
As to `CCC1C(=O)N(C)c2cnc(Nc3ccc(C(=O)NC4CCC(N5CCN(CC6CC6)CC5)CC4)cc3OC)nc2N1C(C)C` (centres undefined), the Potency was 1.64 µM (active). Consider `C[C@@H]1O[C@@H](O[C@H]2[C@H](O)[C@@H](O)[C@H](OC3CCC4(C)C5CCC(C)(C(CO)OC6OC(CO)C(O)C(O)C6O)CC5=CCC4C3(C)C)O[C@@H]2CO)[C@H](O)[C@H](O)[C@H]1O` (some centres undefined), for which the max response was 3.8%.

For the molecule `C[C@@H]1C[C@@H](O)[C@@]23CO[C@@H](O)[C@@H]2CCC[C@@H]3[C@@]12C[C@@H](c1ccoc1)OC2=O`, the max response is 4.21%. Same read-out and setting: under `CC(C)(C)OC(=O)N1CCC(OCc2nc(-c3ccncc3)no2)CC1` stands -1.32%; under `CC1(C)CC[C@]2(C(=O)O[C@@H]3O[C@H](CO)[C@@H](O)[C@H](O)[C@H]3O)CC[C@]3(C)C(=CCC4[C@@]5(C)C[C@@H](O)[C@H](O)C(C)(C)C5CC[C@]43C)C2[C@@H]1O` (some centres undefined), -3.15%.

For `CC(C)C(NC(=O)c1ccc2ccccc2n1)C(=O)NC(CC(=O)O)C(=O)COc1c(F)cccc1F` (centres undefined), the max response was -0.522%.

`CC1=CC(=O)CC(C)(C)[C@@]1(O)CC[C@@H](C)O[C@@H]1O[C@H](CO)[C@@H](O)[C@H](O)[C@H]1O`: the max response was 0.984%. The same measure, in the same setting: in the case of `CC(O)/C=C/C1C(C)C(O[C@@H]2O[C@H](CO)[C@@H](O)[C@H](O)[C@H]2O)C(O)CC1(C)C` (some centres undefined) it was 0.539%. Still for that read-out and setting: in the case of `CO[C@H]1C[C@@H]2CC[C@@H](C)[C@@](O)(O2)C(=O)C(=O)N2CCCC[C@H]2C(=O)O[C@H]([C@H](C)C[C@H]2CC[C@@H](OP(C)(C)=O)[C@H](OC)C2)CC(=O)[C@H](C)/C=C(\C)[C@@H](O)[C@@H](OC)C(=O)[C@H](C)C[C@H](C)/C=C/C=C/C=C/1C` it was -2.54%. As to `CCCCC1CCN(CCCC(=O)c2ccccc2C)CC1`, the max response was -22.9%.

As to `CC12CCC(OC3OC(CO)C(O)C(OC4OC(CO)C(O)C(O)C4O)C3O)CC1CCC1C2CCC2(C)/C(=C3/COC(=O)C3)CCC12O` (centres undefined), the max response is 4.18%. Same read-out and setting: under `NCc1c[nH]c(=S)n1[C@@H]1CCc2c(F)cc(F)cc2C1` stands -1.29%.

`C[C@@H]1C(=O)O[C@H]2C[C@]34[C@H]5C[C@@H](C(C)(C)C)[C@]36[C@@H](OC(=O)[C@H]6O)O[C@]4(C(=O)O5)[C@]21O`: the max response was 3.92%.

In the case of `CC(C)(C)c1ccc(S(=O)(=O)NCc2ccc(C(=O)Nc3cccnc3)cc2)cc1`, the Potency is 3.66 µM (active).

As for `COCCOc1ccc(N2CCN(CCn3ncc4c3nc(N)n3nc(-c5ccco5)nc43)CC2)cc1`, the max response is 0.99%. The same measure, in the same setting: under `CCOCc1nc2c(N)nc3ccccc3c2n1CC(C)(C)O` stands -2.04%. On to `CC[C@H](C)[C@H](NC(=O)[C@H]([C@@H](C)CC)N(C)C(C)=O)C(=O)N[C@H](C(=O)N[C@@H](CC(C)C)C(=O)[C@@]1(C)CO1)[C@@H](C)O`, for which the Potency was 0.058 µM (active). As to `COC(=O)[C@H](O)[C@H]1C(C)(C)[C@H](OC(=O)C(C)C)[C@@]2(O)C(=O)[C@]1(C)C1CC[C@]3(C)C(CC(=O)O[C@H]3c3ccoc3)[C@]13O[C@@H]32` (some centres undefined), the max response was -25.1%. Same read-out and setting: in the case of `COc1ccc([C@@H]2OC[C@H]3[C@@H]2CO[C@@H]3c2ccc(OC3OC(CO)C(O)C(O)C3O)c(OC)c2)cc1OC` (some centres undefined) it was -7.42%. Still for that read-out and setting: under `CC1=C(CCC(C)O[C@@H]2O[C@H](CO)[C@@H](O)[C@H](O)[C@H]2O)C(C)(C)CCC1=O` (some centres undefined) stands -15.3%; under `CC(C)C(C#N)O[C@@H]1O[C@H](CO[C@@H]2O[C@@H](C)[C@H](O)[C@@H](O)[C@H]2O)[C@@H](O)[C@H](O)[C@H]1O` (some centres undefined), -15%; under `CC1(C)CCCC2(C)C1CC=C1C(=O)OC(O)C12O` (centres undefined), 0.868%. Same read-out and setting: in the case of `C=C1CCC2C(C)(C(=O)O)CCCC2(C)C1CCC(C)CC(=O)O` (centres undefined) it was -9.77%. `CC(O)CCC1C(CO[C@@H]2O[C@H](CO)[C@@H](O)[C@H](O)[C@H]2O)CC(O)CC1(C)C` (some centres undefined): the max response is -8.75%. On the same count and under the same terms, under `C[C@@H]1O[C@@H](O[C@H]2[C@H](O)[C@@H](O[C@@H]3O[C@H](CO)[C@@H](O)[C@H](O[C@@H]4O[C@H](CO)[C@@H](O)[C@H](O)[C@H]4O)[C@H]3O)[C@H](O[C@H]3CC[C@@]4(C)C(=CC[C@@H]5C4CC[C@@]4(C)C5C[C@@H]5OC6(CC[C@@](C)(CO[C@@H]7O[C@H](CO)[C@@H](O)[C@H](O)[C@H]7O)O6)[C@@H](C)[C@@H]54)C3)O[C@@H]2CO)[C@H](O)[C@H](O)[C@H]1OC1OC(CO)C(O)C(O)C1O` (some centres undefined) stands -4.4%; under `CC(C)(C)C(=O)CN1C(=O)[C@H](NC(=O)Nc2cccc(C(=O)O)c2)CN(C2CCCCC2)c2ccccc21`, 1.3%; under `CC(C)=CCC/C(C)=C/CO[C@@H]1O[C@H](CO)[C@@H](OC(=O)/C=C/c2ccc(O)cc2)[C@H](O[C@@H]2O[C@@H](C)[C@H](O)[C@@H](O)[C@H]2O)[C@H]1O`, -7.03%.

Consider `CC1CCC2(CO)C(C(=O)O)=CCCC2C1(C)CCc1ccoc1` (centres undefined), for which the max response was -11.3%.

`C=CC1(C)C=C2CCC3C(C)(C)C(O[C@@H]4O[C@@H](CO)[C@H](O)[C@H]4O)CCC3(C)C2CC1O[C@@H]1O[C@H](C)[C@H](O)[C@H](O)[C@H]1O` (some centres undefined): the max response is -6.13%. The same measure, in the same setting: under `COc1cc(/C=C/C(=O)OC[C@H]2O[C@@](CO)(O[C@H]3O[C@H](CO)[C@@H](O)[C@H](O)[C@H]3O)[C@@H](OC(=O)/C=C/c3ccc(O)c(OC)c3)[C@@H]2O)ccc1O` stands 0.754%.

The values are drawn from PubChem BioAssay (NCATS).
